Screening data deposited in PubChem by The Scripps Research Institute Molecular Screening Center.
TEAD-YAP block = TEAD-YAP interaction inhibition. AID 1259422. actives 1.4% (n = 640,000). HEK-TIYL cells, TEAD-Gal4/YAP UAS-luciferase luminescence. inhibition, % at 9.12 µM; in the data active = inhibition above about 32%;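 also: 0% = median of test compound wells and 100% = reference inhibitor wells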
FBW7 act = activators of human E3 ligase FBW7; AlphaScreen FBW7–phospho-cyclin E peptide binding, activator screen; normalized activity (activation), % at 26.1 µM; actives 0.13% (n = 650,000); in the data active = normalized activity above about 1.9%;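 also: purified mutant Fbw7 with reduced substrate affinity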
GPR151 ag = activates the human receptor GPR151; PathHunter beta-arrestin GPR151 cells, luminescence; actives 1% (n = 650,000); activation, % at 11.2 µM; AID 1508602; in the data active = activation above about 4.9%;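 also: 0% = median of compound wells and 100% = cells with positive control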
MITF inh = inhibitors of human MITF | inhibition, % at 2.6 µM | O75030 | actives 0.91% (n = 650,000) | AlphaScreen MITF homodimerization, bead proximity signal; in the data active = inhibition above about 50%;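 also: 0% = vehicle wells with protein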
GPR151 conf act = human GPR151 activation, confirmation screen | AID 1508609 | shares compounds with GPR151 ag | 6,700 tested, under 10 active | activation, % at 11.2 µM | GPR151 PathHunter beta-arrestin cells, luminescence, 90 min; % of EA-reagent control over plate median;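 active = mean percent activation across replicates above the confirmation screen cutoff of 4.91%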
GPR119 counter = GPR119 activation, counter-screen for GPR151 activators; shares compounds with GPR151 ag; activation, % at 11.2 µM; GPR119 PathHunter beta-arrestin cells, luminescence, 90 min; 0 = compound-well median, 100 = enzyme-acceptor control; actives 0.3% (n = 6,700); AID 1508611;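 active = mean percent activation in the counterscreen above 29.09%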;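 also: counterscreen on off-target GPR119 to flag nonselective hits from the GPR151 activator screen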
Target sequence (Q8TDV5 whole entry, looked up): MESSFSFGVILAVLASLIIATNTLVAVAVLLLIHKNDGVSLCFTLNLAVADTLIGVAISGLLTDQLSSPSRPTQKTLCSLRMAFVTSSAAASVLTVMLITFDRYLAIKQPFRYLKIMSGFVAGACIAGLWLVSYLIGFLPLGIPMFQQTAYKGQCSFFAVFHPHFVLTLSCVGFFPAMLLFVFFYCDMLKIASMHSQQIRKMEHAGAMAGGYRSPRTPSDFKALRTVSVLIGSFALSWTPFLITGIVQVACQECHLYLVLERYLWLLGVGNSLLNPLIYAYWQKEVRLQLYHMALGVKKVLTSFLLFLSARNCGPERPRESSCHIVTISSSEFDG
Active calls of the source: *; x = no result shown. This is a sample that favours compounds with a hit; in the whole collection about 3.5% have one here.

SMILES | TEAD-YAP block | FBW7 act | GPR151 ag | MITF inh | GPR151 conf act | GPR119 counter
O=C(CN1CCN(c2ccc(Cl)cc2)CC1)NCc1ccccc1Cl | -0.3 | 0.3 | -1.0 | 5.3 | x | x
Cc1cccn2c(=O)c(/C=C(\C#N)C(=O)N3CCCCC3)c(Oc3ccc(F)cc3)nc12 | 10.7 | 0.1 | 5.7* | -15.7 | -0.5 | -11.5
O=C(Nc1cccc(Cl)c1)O/N=C\c1ccncc1 | -10.5 | 0.0 | 5.2* | -0.7 | -0.7 | 2.0
CCn1c(C)[n+](CCOC(C)=O)c2cc(Cl)c(Cl)cc21 | -5.6 | 0.0 | -0.1 | -1.2 | x | x
Cc1cc(=O)oc2cc(OCC(=O)NNC(=O)c3ccccc3)ccc12 | -5.6 | -0.3 | 2.5 | -9.1 | x | x
COc1cc(OC)c(C(=O)OC(C)C(=O)NC(N)=O)cc1OC (stereo unspecified) | -4.0 | -0.1 | 12.7* | 5.7 | 0.6 | 2.8
Cc1ccc(-c2nnn(CC(=O)NC(C)C)n2)cc1 | -10.6 | 0.3 | -1.0 | -3.2 | x | x
CC(NS(=O)(=O)c1cc(Cl)ccc1Cl)C(=O)Nc1cccc([N+](=O)[O-])c1 (stereo unspecified) | 5.5 | -0.1 | 7.7* | 0.3 | 0.6 | 6.6
O=C(CSc1cccc[n+]1[O-])Nc1ccccc1 | -9.6 | -0.2 | 1.3 | -8.8 | x | x
Cc1ccc(C)c(NC(=O)Nc2ccc(Nc3nc(C)cc(N4CCOCC4)n3)cc2)c1 | -19.3 | -0.1 | -0.7 | 9.6 | x | x
CCOC(=O)c1cc2occc2n1CC(=O)N1CCCC1 | -3.5 | 0.3 | 7.4* | -3.7 | 0.7 | 0.7
CCOc1cccc(/C=C2/SC(=S)N(CCC(=O)O)C2=O)c1 | 7.8 | 0.2 | 4.9* | 0.9 | -0.3 | -7.5
COc1ccc(CN2CCN(C(=O)c3cccnc3)CC2)c(OC)c1 | -4.4 | -0.1 | 0.5 | 43.5 | x | x
CCCOC(=O)CN1C(=O)C2C3c4ccccc4C(c4ccccc43)C2C1=O (stereo unspecified) | 4.0 | 0.1 | 5.0* | 16.4 | -0.9 | -15.0
Cc1ccc(C)n1-c1ccc(Cl)cc1C(=O)O | 7.7 | -1.3 | 7.7* | 69.7* | -1.3 | -8.7
Cn1nnnc1SCc1nnc(-c2cccs2)o1 | -20.6 | 0.1 | 7.6* | 2.3 | 0.7 | 14.1
COc1cc2nc(Oc3ccccc3)nc(Nc3ccc(NC(C)=O)cc3)c2cc1OC | 23.0 | -0.1 | 7.4* | 13.6 | 0.1 | 0.1
CCC(C(=O)Nc1ccc(S(=O)(=O)N2CCC(C)CC2)cc1)c1ccccc1 (stereo unspecified) | -2.2 | 0.2 | 5.0* | -17.2 | 0.7 | 3.7
COc1cc(/C=C2\SC(=S)NC2=O)ccc1OS(=O)(=O)c1ccccc1 | 18.5 | 0.0 | 7.9* | 11.0 | 0.3 | 6.4
CC/C(C)=N\NC(=O)c1cc(-c2ccccc2)nc2ccccc12 | -13.0 | -0.1 | 2.1 | -9.7 | x | x
Cc1oc2ccc(NS(=O)(=O)c3ccc4ccccc4c3)cc2c1C(=O)OC(C)C | -0.1 | 0.1 | 2.9 | 5.1 | x | x
CCOP(=O)(CC(=O)NNC(=O)Nc1cccc2ccccc12)OCC | 7.2 | -0.1 | -0.4 | 20.2 | x | x
COc1ccc(Cc2cnc(NC(C)=O)s2)cc1 | -29.3 | 0.2 | -0.7 | 0.3 | x | x
O=C(N/N=C/c1ccc(F)cc1)C(=O)Nc1cccc(Cl)c1 | 0.6 | -0.1 | 5.0* | 9.8 | 0.8 | 12.3
Cc1ccc(C2C=C(c3ccc(Br)cc3)Nc3nc4ccccc4n32)cc1 (stereo unspecified) | -64.7 | -0.2 | 5.9* | 4.3 | -1.2 | -1.5
SMILES | TEAD-YAP block | FBW7 act | GPR151 ag | MITF inh | GPR151 conf act | GPR119 counter
Cn1c(=O)cc(N2CCCCC2)n(Cc2ccc(F)cc2F)c1=O | -10.1 | 0.3 | 5.7* | -5.6 | -1.7 | -7.5
CCNc1nc(Oc2ccc(=O)[nH]n2)nc(SC)n1 | 1.8 | 0.1 | 0.6 | 8.4 | x | x
COc1ccc(C(=O)N/C(=C/c2cccc([N+](=O)[O-])c2)C(=O)Nc2cc(Cl)ccc2C)c(Cl)c1 | -7.8 | 0.0 | 11.6* | -11.0 | -0.3 | -6.0
Oc1ccc(CCNc2nc(Nc3nccc4ccccc34)nc3c2ncn3C2CCCCC2)cc1 | 21.6 | 0.2 | -1.3 | 16.0 | x | x
COc1cc2c(c(OC)c1)C(c1cc(OC)c(OC)cc1Br)CC(=O)N2 (stereo unspecified) | 11.4 | 0.0 | 5.1* | 5.8 | 0.2 | -1.7
Cc1ccc(NC(=O)c2ccc(CNc3c(N4CCOCC4)c(=O)c3=O)cc2)cc1F | -7.5 | -0.1 | 5.0* | 1.4 | 0.1 | -9.1
COc1ccc(/C=C(/NC(=O)c2ccccc2)C(=O)N/N=C/c2cccc(O)c2)cc1OC | 1.9 | -0.1 | 0.1 | -2.6 | x | x
CN(C)c1cccc2c(S(=O)(=O)Nc3nccnc3-c3ccc(C=O)cc3)cccc12 | 1.9 | 0.1 | 5.9* | 1.7 | 2.1 | -7.2
FC(F)(F)c1ccc(NCCN2CCOCC2)nc1 | 2.0 | -0.1 | 8.2* | -12.7 | -0.2 | 2.4
CCc1ccc(-n2c(C)nc3cc(C(=O)NCCc4ccc(OC)c(OC)c4)ccc32)cc1 | 8.5 | 0.0 | 5.1* | -4.8 | -0.6 | -9.8
Cc1ccc(N2C(=O)C3CC=CC(C)C3C2=O)cc1 (stereo unspecified) | -17.3 | 0.3 | 11.7* | 7.2 | -0.2 | -4.5
COc1cccc(-c2n[nH]c(=S)n2Cc2ccco2)c1OC | -10.2 | 1.0 | 9.1* | 10.8 | 0.7 | 5.5
CC(=O)N/C(=C\c1ccccc1)C(=O)NC(C)(C)C | 4.3 | 0.2 | 5.6* | -4.2 | -0.3 | -9.7
CC(Oc1ccc(C(C)(C)C)cc1)C(=O)N1CCCC1 (stereo unspecified) | 2.1 | 0.2 | -0.6 | 7.3 | x | x
O=[N+]([O-])c1c(Oc2ccc(Cl)cc2)ccc2nsnc12 | -5.0 | 0.2 | 5.3* | 12.4 | -0.1 | -6.7
CCn1c2ccccc2n2c(=O)n(CC(=O)NCC3COc4ccccc4O3)nc12 (stereo unspecified) | 13.2 | 1.0 | 7.5* | -4.6 | 2.3 | 7.2
O=c1[nH]c(=O)n(-c2ccccc2Cl)c(O)c1C=NCCCn1ccnc1 | 6.2 | 0.1 | 4.9* | 19.3 | -0.4 | -2.5
c1ccc(Nc2ncnc3nc(N4CCc5ccccc5C4)[nH]c23)cc1 | -3.7 | -0.2 | 6.0* | 6.5 | -0.4 | 0.8
COC(=O)Cc1c(C)c2ccc3c(c2oc1=O)CN(CCc1ccc(OC)cc1)CO3 | 9.5 | 0.6 | -0.6 | 7.7 | x | x
COc1ccc(CCNc2cc(C)nc(Nc3ccc4ncccc4c3)n2)cc1 | 47.1* | -0.1 | 7.0* | 6.9 | 1.3 | 20.0
C=CCNC(=O)C1CCN(C(=O)NCc2ccccc2)CC1 | 0.7 | -0.2 | 10.0* | -0.4 | 0.1 | -0.8
CC(=O)N1c2ccccc2S(=O)(=O)c2cc(OC(=O)c3ccccc3)ccc21 | 2.2 | -0.1 | 2.8 | -6.5 | x | x
Brc1cccc(-c2nnc(CN3CCN(Cc4ccccc4)CC3)o2)c1 | -1.4 | 0.1 | 6.0* | 2.1 | -0.1 | -3.6
